From PubChem BioAssay AID1851 (National Center for Advancing Translational Sciences (NCATS), 2009) come the findings set out here.

For orientation: AC50 means the midpoint of the concentration-response curve, whichever way the signal moves.

The whole screen tested about 16,000 compounds, of which about 4,000 (25%) were called active. Inconclusive results (about 26%) are left out. Calls come from the whole dose curve; as a rule, active = well fitted curve in the direction sought with a large enough effect; inconclusive = small, poorly fitted or top-dose-only effect, or effect the other way; inactive = no such curve, though single readings can be large or run the other way. Only a sample is shown.
% is set by controls: 0 for no effect and ±100 for the full control effect.

Chain of Cytochrome P450 2C9 (Homo sapiens) (P11712 whole entry, looked up): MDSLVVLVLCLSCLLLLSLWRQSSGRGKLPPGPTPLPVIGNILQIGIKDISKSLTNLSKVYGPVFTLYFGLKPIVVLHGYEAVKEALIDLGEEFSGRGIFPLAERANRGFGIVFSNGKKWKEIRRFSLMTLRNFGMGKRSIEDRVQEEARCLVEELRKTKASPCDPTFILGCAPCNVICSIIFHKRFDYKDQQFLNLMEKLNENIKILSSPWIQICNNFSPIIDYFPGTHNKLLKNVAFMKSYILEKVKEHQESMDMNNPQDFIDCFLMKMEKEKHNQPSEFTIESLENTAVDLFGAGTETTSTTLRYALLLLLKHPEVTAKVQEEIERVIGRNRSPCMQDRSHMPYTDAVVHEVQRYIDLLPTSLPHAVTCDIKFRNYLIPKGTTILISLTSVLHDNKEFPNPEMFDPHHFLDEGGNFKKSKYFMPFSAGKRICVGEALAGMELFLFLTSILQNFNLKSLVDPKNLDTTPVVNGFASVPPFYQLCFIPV

This test has as its target Cytochrome P450 2C9 (Homo sapiens) (UniProt P11712). Kind of test: Cytochrome panel assay with activity outcomes. To be noted: recombinant CYP, pro-luciferin dealkylation, luminescence, p450-cyp2c9; series mostly up to 57.1 µM.
Consider `O=C(CSc1ccc(Cl)cc1)Nc1ccc(N2CCN(c3ccccc3)CC2)c(F)c1`, for which the AC50 result is “inactive”.
As to `COC(=O)c1sccc1NC(=O)c1cc(-c2ccc(C)cc2C)nc2ccccc12`, the AC50 is 2.24 µM (active).
On the same count and under the same terms, with `O=C(c1ccncc1)N1CCC[C@@]2(CCN(Cc3ccccc3)C2)C1` the entry was “inactive”.
As for `O=C(O)CP(=O)(O)O`, the AC50 result is “inactive”.
For `CC(C)NC(=O)N1CCC2(CC1)CCN(C(=O)c1cccn1C)CC2`, the AC50 result is “inactive”.
On the same count and under the same terms, with `COc1ccc([C@@H](Nc2ncccn2)c2cc3c(cc2O)OCO3)cc1` the figure was 3.16 µM (active); with `CCNc1ncc2nc(-c3ccccc3)c(=O)n(Cc3cccs3)c2n1`, “inactive”.
As to `CCC(C)OC(=O)C1=C(C)NC(=O)CC1c1ccccc1OC` (stereo unspecified), the AC50 is 7.08 µM (active).
On to `Cc1ccccc1-c1nccc(NCCN2CCOCC2)n1`, for which the activity, negative = inhibition was 15.8% [at 2.29 µM] (inactive).
For `CCOc1ccc(NC(=O)N(C2CCCCC2)C(C)c2ccncc2)cc1` (stereo unspecified), the AC50 was 3.55 µM (active).
Take `CC1(C)Cc2c(sc3c2C(=O)N(c2ccccc2)C2=NCCN23)CS1`: the AC50 result was “inactive”.
For `CCOc1ccc2nc3cc(N=Nc4ccc(N)nc4N)ccc3c(N)c2c1`, the activity, negative = inhibition is 1.7% [at 11.4 µM] (inactive).
For the compound `CCN(CC(=O)Nc1ccc([N+](=O)[O-])cc1OC)c1ccccc1`, the AC50 is 2.82 µM (active).
Regarding `O=C(NNC(=S)NCc1ccco1)c1ccc(Cl)s1`, the AC50 was 4.47 µM (active).
As to `CCOc1cc(NC(=O)c2ccccc2[N+](=O)[O-])c(OCC)cc1NC(=O)CC(C)C`, the AC50 result was “inactive”.
Still for that read-out and setting: next, `COc1cccc(Cn2c(=O)c(-c3ccccc3)nc3cnc(OC)nc32)c1`: 12.6 µM (active).
Take `CCOC(=O)c1c(NC(=O)/C=C/c2ccc3c(c2)OCO3)sc(C)c1C`: the AC50 entry is “inactive”.
For `O=C(NCCCN1CCCCCC1)C1CC(=O)N(CCc2ccccc2)C1` (stereo unspecified), the AC50 entry is “inactive”.
Same read-out and setting: with `N=C(N)SCCc1ccc(CCSC(=N)N)cc1` the entry was “inactive”; with `C=CCc1cc(C=O)cc(OC)c1OCc1ccc(Cl)cc1`, 8.91 µM (active).
With `O=C(NCCCN1CCc2ccccc2C1)C1CCN(S(=O)(=O)N2CCCC2)CC1`, the AC50 entry was “inactive”.
For the compound `O=C(CCCN1CCC(O)(c2ccc(Br)cc2)CC1)c1ccc(F)cc1`, the AC50 entry is “inactive”.
The same measure, in the same setting: next, `COC(=O)[C@H]1C[C@@H]1[C@H](NC(=O)c1cccnc1)c1ccccc1`: “inactive”; `COC(=O)CNC(c1ccccc1Cl)c1cc(Br)ccc1NC(=O)CCN1CCOCC1` (stereo unspecified): 15.8 µM (active).
Take `CCSc1nc2ccccc2n1C(=O)/C=C\c1ccc(OC)c(OC)c1`: the concentration at half-maximal activity (AC50) was 1.58 µM (active).
On to `CCSc1nc2c(c(=O)[nH]1)C(c1ccncc1)C(C(=O)OC(C)C)=C(C)N2` (stereo unspecified), for which the AC50 is 2.82 µM (active).
Still for that read-out and setting: with `CC(NC(=O)CN1CCCC1)C12CC3CC(CC(C3)C1)C2` (stereo unspecified) the entry was “inactive”.
As to `O=C(Nc1cccc(C(F)(F)F)c1)c1n[nH]c(Cn2cncn2)n1`, the AC50 was 4.47 µM (active).
On to `Cc1cc2ccccc2c[n+]1CC(O)C[n+]1cc2ccccc2cc1C`, for which the activity, negative = inhibition is 8.36% [at 11.4 µM] (inactive).
For `Cc1ccccc1-c1nc(N2CCN(C)CC2)c2ccccc2n1`, the activity, negative = inhibition is 5.44% [at 2.29 µM] (inactive).
On to `O=C1[C@H]2[C@H]3[C@H](O)[C@H](O)C/C(=N/OCc4ccccc4)[C@@H]3CC[C@@H]2C(=O)N1Cc1ccc2c(c1)OCO2`, for which the activity, negative = inhibition was -27.6% [at 11.4 µM] (inactive).
`N#Cc1cccc(-c2ccc3ncnc(N4CCNCC4)c3c2)c1`: the activity, negative = inhibition is 20.7% [at 2.29 µM] (inactive).
Take `CCNc1ncc2nc(-c3cccs3)c(=O)n(C[C@H]3CCCO3)c2n1`: the AC50 entry was “inactive”.
As for `CC(Oc1ccccc1)C(=O)Nc1nc2c(s1)C(=O)CC(C)(C)C2` (stereo unspecified), the AC50 was 6.31 µM (active).
For the compound `C[C@@H]1C[C@H]2[C@H]3C[C@@H](F)C4=CC(=O)C=C[C@]4(C)[C@@]3(Cl)[C@@H](O)C[C@@]2(C)[C@@H]1C(=O)COC(=O)C(C)(C)C`, the activity, negative = inhibition was 6.05% [at 25.6 µM] (inactive).
Still for that read-out and setting: with `NC(=O)c1cc[n+](CC2=C(C(=O)[O-])N3C(=O)[C@@H](NC(=O)Cc4cccs4)[C@@H]3SC2)cc1` the figure was 2.83% [at 25.6 µM] (inactive).
Regarding `COc1cccc(-c2nc(NCc3cccnc3)c3ccccc3n2)c1`, the activity, negative = inhibition is -29.9% [at 2.29 µM] (inactive).
Take `COCC(C)n1c(C)cc(C(=O)CSc2nnc(Nc3ccccc3F)s2)c1C` (stereo unspecified): the AC50 is 11.2 µM (active).
Same read-out and setting: next, `CCc1ccc(OCC(=O)OC2CCS(=O)(=O)C2)cc1` (stereo unspecified): “inactive”; `O=S(=O)(c1ccccc1)N1CCC2(CCN(Cc3nccs3)CC2)CC1`: “inactive”.
For `COc1cccc(-c2nc(NC3CCNCC3)c3ccccc3n2)c1`, the activity, negative = inhibition was 11.6% [at 2.29 µM] (inactive).
`Cc1ccccc1-c1nc(N(C)Cc2ccco2)c2ccccc2n1`: the activity, negative = inhibition was -11% [at 2.29 µM] (inactive).
Turning to `CCOC(=O)C1=C(C)NC(=O)NC1c1ccoc1` (stereo unspecified), the AC50 is 12.6 µM (active).
The same measure, in the same setting: next, `Nc1nc(Br)c2c(F)cccc2c1-c1ccc(Cl)cc1`: 4.47 µM (active).
The same measure, in the same setting: with `Cc1cc(C)cc(-n2nnnc2-c2cn(C)nc2C(F)(F)F)c1` the entry was “inactive”; with `CCOC(=O)c1cnc2c(cnn2C)c1NCCCN(C)C`, “inactive”; with `CN(c1ccc(C(=O)NCC2CCCO2)cc1)S(=O)(=O)c1ccccc1` (stereo unspecified), 25.1 µM (active).
As to `CN1CCN(S(=O)(=O)c2cc([N+](=O)[O-])ccc2N2CCCCCC2)CC1`, the AC50 entry was “inactive”.
Still for that read-out and setting: with `O=C(c1ccco1)N1CCC2(CCCN(C(c3ccccc3)c3ccccc3)C2)CC1` the figure was 12.6 µM (active).
With `COc1ccc(C(=O)OC(C)CN2CCN(C)CC2)cc1OC` (stereo unspecified), the AC50 result is “inactive”.
On the same count and under the same terms, with `CCOC(=O)c1ccc(Cl)c(NC(=O)c2ccc(-c3ccccc3)cc2)c1` the entry was “inactive”.
On the same count and under the same terms, next, `CS(=O)(=O)c1ccc(-c2cc(Br)sc2-c2ccc(F)cc2)cc1`: 0.794 µM (active).
As to `NCCc1ccn[nH]1`, the activity, negative = inhibition is 9.32% [at 25.6 µM] (inactive).
`COC(=O)c1ccc(C(NC(=O)c2ccccc2)[C@]2(C)C[C@H]2C2CCCCC2)cc1` (stereo partly specified): the AC50 entry is “inactive”.
For `COc1cccc(Cn2c(=O)c(-c3cccc(C#N)c3)nc3cnc(OC)nc32)c1`, the concentration at half-maximal activity (AC50) is 12.6 µM (active).
Same read-out and setting: with `CC(C)NC(=O)N1CCCC2(CCN(C(=O)c3ccco3)CC2)C1` the entry was “inactive”; with `CC(C)OC(=O)CN1CCN(C2c3ccccc3-c3ccccc32)CC1`, 14.1 µM (active); with `COc1cccc(OC)c1OCCCCN1CCCC1`, “inactive”.
As to `Cc1ccc(SCCNC(=S)Nc2ccc(C)c(C)c2)cc1`, the AC50 is 12.6 µM (active).
As to `Cc1ccc(SCN2CCCCC2)cc1` (tested in a mixture with another compound), the activity, negative = inhibition was -29.3% [at 11.4 µM] (inactive).
Regarding `C[C@H](N)CCCC(C)(C)O`, the activity, negative = inhibition is -15.2% [at 25.6 µM] (inactive).
For the compound `NS(=O)(=O)c1ccc(NCc2cnc3ccccc3n2)cc1`, the activity, negative = inhibition was 1.39% [at 11.4 µM] (inactive).
As to `CNc1nc(-c2ccccc2C)nc2ccccc12`, the activity, negative = inhibition is 24.9% [at 2.29 µM] (inactive).
For `COC(=O)c1[nH]c2cc(OC)ccc2c1NC(=O)c1ccc2c(c1)OCO2`, the concentration at half-maximal activity (AC50) was 3.55 µM (active).
As to `O=C1Nc2ccc(F)cc2C12Nc1ccccc1-c1nnc(SCc3ccccc3F)nc1O2` (stereo unspecified), the half-maximal activity concentration (AC50) was 2 µM (active).
On the same count and under the same terms, next, `Cc1cc(NC(=O)C2CCCCC2)nc2c1c(=O)oc1ccccc12`: 14.1 µM (active); `CC(NC(=O)c1ccc(Cn2cc([N+](=O)[O-])cn2)o1)c1ccccc1` (stereo unspecified): 6.31 µM (active).
The same measure, in the same setting: next, `COc1c(O[C@H]2O[C@@H](CO)[C@@H](O)[C@@H](O)[C@@H]2O)cc2c(c1OC)-c1ccc(SC)c(=O)cc1[C@H](NC(C)=O)CC2`: “inactive”; `CCc1cccc(NC(=O)CN(C)S(=O)(=O)c2cnc[nH]2)c1`: 0.631 µM (active).
For the compound `c1ccc(Nc2nc(-c3cccnc3)nc3ccccc23)cc1`, the activity, negative = inhibition is -0.938% [at 2.29 µM] (inactive).
For `COc1ccccc1NC(=S)NCCc1ccccc1`, the AC50 entry was “inactive”.
Turning to `N#Cc1c(NC(=O)CCN2C(=O)c3ccccc3C2=O)oc(-c2ccccc2)c1-c1ccccc1`, the AC50 was 0.398 µM (active).
Same read-out and setting: next, `CCC1=NN(C(=O)CCc2ccccc2)C(O)(C(F)(F)F)C1` (stereo unspecified): 4.47 µM (active); `Clc1ccc(-c2nnc(-c3ccccc3)c(N3CCSCC3)n2)cc1`: 14.1 µM (active).
`O=C(O)c1c[nH]c2c(ccc3[nH]cc(C(=O)O)c(=O)c32)c1=O`: the activity, negative = inhibition was 12.3% [at 11.4 µM] (inactive).
As for `CCn1c(SCc2ccc(C(=O)Nc3nccs3)cc2)nnc1-c1ccc(NC(C)=O)cc1`, the half-maximal activity concentration (AC50) was 1.78 µM (active).
With `COc1ccc([C@@H]2CNC(=O)C2)cc1OC1CCCC1`, the AC50 entry was “inactive”.
Same read-out and setting: with `COc1ccc(-c2nc3cnc(OC)nc3n(C)c2=O)cc1` the entry was “inactive”.
Same read-out and setting: next, `CCCSC1=C(C#N)C(c2cccnc2)C(C(=O)OCC)=C(c2ccccc2)N1` (stereo unspecified): 8.91 µM (active); `COCC(=O)N1CCC2(CCCN(c3ncccn3)C2)CC1`: “inactive”.
Turning to `Nc1nc2c(C(=O)NCc3cccs3)nnn2c2cccc(Cl)c12`, the activity, negative = inhibition is 12.5% [at 11.4 µM] (inactive).
Regarding `C[C@@H](C(=O)Cc1ccc2ccccc2c1)[C@@H]1C[C@@]1(C)[C@@H](NP(=O)(c1ccccc1)c1ccccc1)c1ccccc1`, the concentration at half-maximal activity (AC50) was 3.16 µM (active).
On the same count and under the same terms, with `Cc1ccc(CS(=O)(=O)CCC(=O)NCc2ccccn2)cc1` the entry was “inactive”.
With `O=C1[C@H]2[C@H]3[C@H](O)[C@H](O)C/C(=N/OCc4ccccc4)[C@H]3CC[C@@H]2C(=O)N1Cc1ccc2c(c1)OCO2`, the activity, negative = inhibition is -16.6% [at 11.4 µM] (inactive).
As for `CC(=O)Oc1cc(C(F)(F)F)ccc1C(=O)O`, the AC50 result is “inactive”.
With `O=C1CSC2(CCN(CCCN3c4ccccc4Sc4ccc(Cl)cc43)CC2)N1`, the activity, negative = inhibition is 4.61% [at 11.4 µM] (inactive).
On to `O=C(Nc1ccccc1)N1CC[C@@]2(CCCN(C(=O)c3cc(C(F)(F)F)cc(C(F)(F)F)c3)C2)C1`, for which the AC50 entry is “inactive”.
Consider `O=S(=O)(c1ccccc1)N1CCC2(CC1)CN(c1ncccn1)C2`, for which the AC50 entry is “inactive”.
`CCCc1nn(-c2ccccc2)c2c1C(c1cccs1)C(C#N)=C(N)O2` (stereo unspecified): the concentration at half-maximal activity (AC50) was 4.47 µM (active).
On the same count and under the same terms, with `COc1ccc(-c2nc3cnc(N4CCNCC4)nc3n(C3CC3)c2=O)cc1` the figure was 7.94 µM (active).
As to `Cc1cc(N2CCN(c3nc4ccccc4s3)CC2)n2ncnc2n1`, the AC50 result is “inactive”.
As for `O=C(Nc1ccccc1)OCc1cc(-c2ccc(Cl)cc2)on1`, the AC50 was 2.82 µM (active).
Same read-out and setting: with `O=C(Nc1nc2ccccc2n1CCN1CCCCC1)C1CCCCC1` the entry was “inactive”; with `C[C@@](N)(Cc1ccc(O)c(O)c1)C(=O)O`, “inactive”.
Turning to `CN(C)C(=O)c1ccc(-c2nccc(NCc3ccccc3)n2)cc1`, the activity, negative = inhibition is -14% [at 2.29 µM] (inactive).
As for `O=C(CCc1ccccc1)NNC(=O)c1ccco1`, the AC50 result was “inactive”.
